In the library only some 6.1% were active in any assay of this set; here they are far more common.
ATXN2 expr inh: reduces ATXN2 reporter expression in HEK-293 cells. HEK-293 ATXN2-luciferase reporter, luminescence, 24 h. Potency, µM (doses to about 57 µM), most hits filed as inhibitors. 360,000 compounds, 0.72% hits; also: nearly all actives have a fitted effect of over 55% in size
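qHTS (up to 57 uM final) was run with 24 h compound exposure of reporter cells at 37 °C. Each well was multiplexed: SteadyGlo luminescence measured ATXN2-luciferase expression after a fluorogenic Gly-Phe-AFC viability readout (25 uM final).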
RORgamma inh: ROR gamma (mouse) transcription inhibition | P51450 | Drosophila S2 Gal4-RORgamma UAS-luciferase reporter, 20 h | Potency, µM (doses to about 53.6 µM), usual class: inhibitors | 310,000 compounds, 5.4% hits; also: nearly all actives have a fitted effect of over 60% in size
Target sequence (P51450 whole entry, looked up, the tested form may be a part): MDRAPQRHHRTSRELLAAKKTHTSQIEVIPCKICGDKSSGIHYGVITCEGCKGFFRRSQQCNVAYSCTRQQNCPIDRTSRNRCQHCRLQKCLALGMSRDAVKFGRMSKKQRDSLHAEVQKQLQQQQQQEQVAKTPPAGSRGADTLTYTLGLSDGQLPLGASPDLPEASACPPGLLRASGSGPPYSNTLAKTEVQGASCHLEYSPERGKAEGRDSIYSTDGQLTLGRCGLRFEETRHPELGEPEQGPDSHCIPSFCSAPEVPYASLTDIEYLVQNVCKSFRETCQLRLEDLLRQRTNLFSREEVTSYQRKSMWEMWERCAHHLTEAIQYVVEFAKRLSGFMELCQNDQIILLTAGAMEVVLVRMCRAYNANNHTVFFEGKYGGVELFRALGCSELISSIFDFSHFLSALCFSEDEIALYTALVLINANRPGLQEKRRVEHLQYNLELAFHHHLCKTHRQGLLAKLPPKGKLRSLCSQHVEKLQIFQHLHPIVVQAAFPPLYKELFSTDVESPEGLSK
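Drosophila Schneider cells stably carrying a metallothionein-driven Gal4 DBD–ROR gamma fusion and a UAS-Photinus luciferase reporter were exposed to compound for 1 hr, then induced with copper sulfate (700 uM final) for 20 hr at ambient temperature before luminescence reading.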
ATXN viability: reduces viability in counter-screen for ATXN expression inhibitors; S2 cells (HEK-293 line with an ATXN2-luciferase reporter) viability, CellTiter-Fluor protease fluorescence, 24 h; Potency, µM (titrated, usually from 56.7 µM), hits mostly cytotoxic; 400,000 compounds, 0.49% hits; AID 651635; also: nearly all actives have a fitted effect of over 40% in size
Gal4-VP16 FLuc: inhibits Gal4-VP16 luciferase reporter, ROR gamma counter-screen; Drosophila S2 Gal4-VP16 UAS-luciferase, luminescence, 20 h; Potency, µM (highest dose often 53.6 µM), actives largely listed as inhibitors; 310,000 compounds, 3.5% hits; AID 2546;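 also: Gal4-VP16 expression switched on by copper sulfate through the metallothionein promoter; nearly all actives have a fitted effect of over 50% in size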
TGFb inhibitor: TGF-b pathway inhibition | 410,000 compounds, 1.2% hits | HepG2 CAGA-GFP TGF-b/SMAD3 reporter, GFP fluorescence, 18 h; TGF-beta stimulated, 500 pg/mL final | Potency, µM (doses to about 46.1 µM), usual class: inhibitors; also: nearly all actives have a fitted effect of over 65% in size
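HEPG2 CAGA-GFP cells (1000/well, DMEM with 1% FBS) were pre-incubated 2 h at 37 degrees C, given compound by pin tool, then stimulated with TGF-beta at 500 pg/mL final for 18 h before per-cell GFP fluorescence imaging.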
HepG2 tox: counter-screen for TGF-b inhibitors: cytotoxicity in HepG2 cells. Potency, µM (top dose mostly 46.1 µM), most hits filed as cytotoxic. AID 588856. HepG2 CAGA-GFP viability, ATP luminescence, 18 h. 410,000 compounds, 0.76% hits
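CellTiter-Glo luminescence gave cytotoxicity after 18 hours at 37 degrees C. The cells were HepG2 CAGA-GFP in 1% FBS DMEM, stimulated with 500 pg/mL TGF-beta after compound addition. %Activity was normalised to no-cell wells (complete cell-killing) and DMSO (no toxicity), and curves were fitted and classified.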
Hits are given with their value; 0 = inactive; ? = inconclusive; - = no result given; ! = not active in a repeat; [ ] = remark or other dose. Calls follow the shape of the dose curve; as a rule, active = well fitted curve in the direction sought with a large enough effect; inconclusive = small, poorly fitted or top-dose-only effect, or another doubt; inactive = no such curve, though single readings can be large; an effect the other way counts as inactive or inconclusive.

SMILES | ATXN2 expr inh | RORgamma inh | ATXN viability | Gal4-VP16 FLuc | TGFb inhibitor | HepG2 tox
O=CNc1ccc(/C=C/c2ccnc3ccccc23)cc1 | - | - | - | - | 0 | 0
COc1ccccc1NC(=S)NNC(=O)c1ccc(Cl)cc1Cl | 0 | 13µM | 0 | ? | 0 | 0
C/C(=N\NC(=S)Nc1cccc(C)c1)c1ccccc1 | 0 | 1.12µM | 0 | 7.94µM | 0 | 0
COc1cccc2c1C(=O)/C(=C\c1ccc(N(C)C)cc1)C2 | - | - | - | - | 0 | 0
c1ccc(-c2nc3ccccn3c2NCc2ccc3c(c2)OCO3)cc1 | 0 | 10µM | 0 | 0 | 0 | 0
CCOc1cc(Br)cc(/C=N/NC(=O)c2cccnc2)c1O | ? | 0.794µM | ? | 1µM | ? | 0
Nc1nonc1C(=O)NCCNCc1ccccc1OCc1ccccc1F | 0 | ? | 0 | ? | 0 | 0
Cc1cccc(-n2c(SCC(=O)Nc3ccccc3Cl)nc3n[nH]c(C)c3c2=N)c1 | - | - | - | - | 0 | 0
CCc1ccc(OCC(=O)Nc2ccncc2)cc1 | - | 0[1.91 µM] | ? | 3.5µM | 0 | 0
COC1=C(OC)C(=O)C(CC=C(C)CCC=C(C)CCC=C(C)CCC=C(C)CCC=C(C)CCC=C(C)CCC=C(C)CCC=C(C)CCC=C(C)CCC=C(C)C)=C(C)C1=O | 0 | - | 0 | - | - | -
O=C(CNC(=S)N(Cc1ccc(F)cc1)C1CCCCC1)NCC1CCCO1 (configuration not stated) | 0 | 0 | 0 | 0 | 0 | 0
COc1ccccc1-c1cc(C(F)(F)F)nc(S(=O)(=O)CCCC(=O)NCc2ccc(F)cc2)n1 | ? | 8.9µM | - | ? | ? | 14µM
Cc1oc2ncn(CC(C)C)c(=O)c2c1C(=O)N1CCN(c2cccc(C(F)(F)F)c2)CC1 | 0 | - | 0 | - | 0 | 0
COCCCNC(=O)Cn1cnc2sc(C)c(S(=O)(=O)N3CCC(C)CC3)c2c1=O | 0 | - | 0 | - | 0 | 0
CCN(C(=O)CCc1nc(-c2ccc(C)cc2)no1)c1cccc(Cl)c1 | 0 | - | 0 | - | 13µM | 0
O=C(Nc1nc(-c2ccc(Cl)cc2)cs1)NC1CCCCC1 | 0 | 0 | 0 | ? | 11µM | 0
COc1ccc(OC)c(NC(=O)C2CCN(S(=O)(=O)c3ccc4c(c3)CCCC(=O)N4)CC2)c1 | 0 | - | 0 | - | 0 | 0
O=C(c1ccc2c(=O)n(Cc3ccc(Cl)cc3)c(=S)[nH]c2c1)N1CCOCC1 | ? | 3.98µM | 0 | 7.08µM | 0 | 0
CS(=O)(=O)c1ccc(Cl)c(NC(=O)CCl)c1 | ? | 14µM | ? | 0 | 0 | 0
CC(C)C[C@H](NC(=O)c1nc[nH]c1C(=O)N(C)Cc1ccccc1)C(=O)OC(C)(C)C | 0 | 0 | ? | 0 | 0 | 0
O=C1CCCCCN1Cc1nnc(SCc2nc3ccccc3s2)n1-c1ccccn1 | 0 | 2.5µM | 0 | 7.1µM | 0 | 0
Clc1nccnc1N/N=C/c1ccc(Br)cc1 | 0 | 4.47µM | 0 | ? | 0 | 12.6µM
Cc1ccc2c(c1)c1ncnc(N3CCOCC3)c1n2C | 0 | 0 | 0 | 0 | 0 | 0
Cc1[nH]c2ccccc2c1CCN(Cc1cccs1)C(=S)Nc1ccccc1 | ? | 5.62µM | ? | 0 | ? | 0
O=C(CCN1C(=O)/C(=C/c2ccccc2Cl)SC1=S)Nc1ccccn1 | - | 0 | 0 | 0 | 0 | 0
SMILES | ATXN2 expr inh | RORgamma inh | ATXN viability | Gal4-VP16 FLuc | TGFb inhibitor | HepG2 tox
CCCCCCCCN1C(=O)[C@H](CC(=O)NCCCC)C[C@@]2(C(=O)OC)CCCCC=C12 | 0 | - | 28µM | - | - | -
Cc1ccc(F)cc1-c1cc2nc(NCCCN(C)C)n(C)c(=O)c2s1 | 32µM | - | ? | - | ? | 0
Cc1c(O)c2c(c(C(=O)/C=C/c3ccccc3)c1O)OC(C)(C)C=C2 | - | - | - | - | 11µM | 0
Cc1cccc(/C=C/C(=O)c2cc(Br)ccc(=O)c2O)c1 | 0 | 0 | 0 | ? | ? | 0
Fc1ccc(-c2noc3ncnc(NC4CCCCC4)c23)cc1 | 0 | - | 0 | - | 0 | 0
CCN(CC)c1ccc(C(NC(=O)C(C)C)c2ccc3cccnc3c2O)cc1 (configuration not stated) | - | - | 0 | - | ? | 0
CCOc1ccc(NC(=S)NC(=O)C2CCCC2)cc1 | 0 | 1.1µM | 0 | 6.3µM | ? | 0
CCOC(=O)c1c(S(=O)(=O)N2CCC(C(=O)Nc3cccc(C)n3)CC2)c(C)n(C)c1C | 0 | - | 0 | - | 0 | 0
Cc1ccc2[nH]c(=O)c(CN(CCCO)Cc3nnnn3Cc3ccco3)cc2c1 | - | - | - | - | 0 | 0
O=C(/C=C/c1ccco1)Oc1cc(Br)cc(/C=N/NC(=O)c2ccccc2O)c1 | ? | 3.2µM | 0 | 2.8µM | 10µM | 0
OC[C@H]1O[C@@H](n2cnc3c(=S)nc[nH]c32)[C@H](O)[C@@H]1O | 0 | - | ? | - | - | -
CCN(CC)S(=O)(=O)c1ccc(C(=O)OCC(=O)Nc2ccc(-c3nc4ccc(C)cc4s3)cc2)cc1 | 0 | 0.398µM | 0 | ? | 0 | 0
C/C(=N\NC(=S)Nc1ccc(F)cc1)c1ccc2c(c1)OCCO2 | 0 | 1.3µM | 0 | 4µM | 0 | 0
COc1cccc(-n2c(C)c3c(OC)cccc(=O)c3c2C)c1 | 0 | 6.3µM | 0 | ? | 0 | 0
Cc1oc(-c2cccc(Cl)c2)nc1Cn1c(SCc2ccccc2F)nc2ccncc21 | 0 | - | 0 | - | ? | 0

From PubChem
